# Measurements published in PubChem BioAssay (Tox21).
# Values without a mark were called inactive. The source made the active and inactive calls. The call rests on the fitted dose curve; in most records, active means well fitted activation curve with a large enough effect in the repeat runs; inconclusive means weak or mixed curves; inactive means flat fitted curve, though single readings scatter.
# Target: Androgen receptor (Homo sapiens) (UniProt P10275)
# Assay: qHTS assay to identify small molecule agonists of the androgen receptor (AR) signaling pathway using the MDA cell line (AID 743040; further: nearly all actives have a fitted effect of over 20% in size)
# Conditions: MDA-kb2 AR-luc cells, MMTV luciferase, 16 h; series mostly up to 70.3 µM; activity change: at the top concentration
# Description: National Center for Advancing Translational Sciences [NCATS]
# NIH Chemical Genomics Center [NCGC]
# U.S. Environmental Protection Agency [EPA]
# National Institutes of Environmental Health Sciences [NIEHS]
# National Toxicology Program [NTP]
# U.S. Food and Drug Administration [FDA]
# Androgen receptor (AR), a nuclear hormone receptor, plays a critical role in AR-dependent prostate cancer and other androgen related diseases. Endocrine disrupting chemicals (EDCs) and their interactions with steroid hormone receptors like AR may cause disruption of normal endocrine function as well as interfere with metabolic homeostasis, reproduction, developmental and behavioral functions. To identify the compounds that activate AR signaling, MDA-kb2 AR-luc cell line (from ATCC, deposited by Wilson et al.) was used to screen the Tox21 10K compound library. MDA-kb2 AR-luc cell line is human breast carcinoma cell line that was stably transfected with a luciferase reporter gene under control of the MMTV promoter containing response elements for both androgen receptor (AR) and glucocorticoid receptor (GR).
# Tox21 Assay Protocol Summary:
# MDA-kb2 AR-luc cells were dispensed at 3,000 cells/5 uL/well of culture medium into white wall/solid-bottom 1536-well plates using a Multidrop Combi (ThermoFisher Scientific, Waltham, MA) dispenser. After the assay plates were incubated at 37C and 0% CO2 for 5 h, 23 nL of compounds dissolved in DMSO, positive controls or DMSO only was transferred to the assay plate by a Pintool station (Kalypsys, San Diego, CA). The plates were incubated at 37C and 0% CO2 for 16 h. Then 4 uL of ONE-Glo reagent (Promega, Madison, WI) was added to each plate using a Bioraptr Flying Reagent Dispenser (FRD) workstation (Beckman Coulter, Indianapolis, IN, USA) and luminescence was quantified on a ViewLux (PerkinElmer, Shelton, CT) plate reader after 30 min incubation at room temperature.
# On the % scale 0 is the no-effect control and ±100 the full control effect; potency means the concentration at half of the fitted maximal effect.
# Chain of Androgen receptor (Homo sapiens) (P10275 whole entry, looked up): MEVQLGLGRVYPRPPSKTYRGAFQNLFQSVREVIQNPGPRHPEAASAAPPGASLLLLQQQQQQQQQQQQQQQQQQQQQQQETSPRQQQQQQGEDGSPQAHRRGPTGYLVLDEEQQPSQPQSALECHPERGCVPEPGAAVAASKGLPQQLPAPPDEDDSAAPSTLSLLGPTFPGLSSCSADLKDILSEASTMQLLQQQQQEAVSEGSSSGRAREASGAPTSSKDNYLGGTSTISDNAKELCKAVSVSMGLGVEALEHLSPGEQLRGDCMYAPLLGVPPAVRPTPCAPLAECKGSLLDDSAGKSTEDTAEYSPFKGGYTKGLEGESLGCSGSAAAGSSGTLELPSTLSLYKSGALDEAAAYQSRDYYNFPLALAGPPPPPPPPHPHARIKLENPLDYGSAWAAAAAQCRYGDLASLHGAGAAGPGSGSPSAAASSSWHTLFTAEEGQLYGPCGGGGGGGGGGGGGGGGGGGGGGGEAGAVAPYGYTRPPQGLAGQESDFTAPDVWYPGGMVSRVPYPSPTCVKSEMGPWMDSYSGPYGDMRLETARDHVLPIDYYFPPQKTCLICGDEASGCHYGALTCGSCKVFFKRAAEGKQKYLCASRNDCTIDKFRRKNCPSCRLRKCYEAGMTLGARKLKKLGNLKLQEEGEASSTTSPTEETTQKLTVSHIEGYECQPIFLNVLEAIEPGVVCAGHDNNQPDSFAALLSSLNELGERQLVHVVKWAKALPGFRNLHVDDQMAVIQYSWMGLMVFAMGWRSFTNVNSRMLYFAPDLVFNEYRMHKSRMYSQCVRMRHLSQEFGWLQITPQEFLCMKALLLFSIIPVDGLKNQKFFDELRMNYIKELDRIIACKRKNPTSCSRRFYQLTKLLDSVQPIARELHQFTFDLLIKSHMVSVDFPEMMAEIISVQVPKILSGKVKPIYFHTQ
Compound,activity change,Potency
CCC(C)OC(C)CC (centres undefined),"0.193% [at 95 µM, stronger effect = higher value]",–
O=C(Cl)c1ccccc1[N+](=O)[O-],"-3.36% [at 95 µM, stronger effect = higher value]",–
CC(Oc1cc(Cl)ccc1Cl)C(=O)O (centres undefined),0.937%,–
N[C@@H](CSCCCO)C(=O)O,–,33.5 µM (active)
COc1ccc2c(c1)c1c3n2CCN(C)C3=NCC1,1.42%,–
CC(C)C1OCCN1CCOC(=O)NCCCCCCNC(=O)OCCN1CCOC1C(C)C (centres undefined),0.0167%,–
CCCCCCCCCOC(=O)c1ccccc1C(=O)OCCCCCCCCC,3.39%,–
CC(C)[C@H]1CC[C@H](C)C[C@@H]1O,"-0.332% [at 95 µM, stronger effect = higher value]",–
OC[C@H]1O[C@@H](O[C@@H]2[C@@H](CO)O[C@](O)(CO)[C@H]2O)[C@H](O)[C@@H](O)[C@H]1O,2.65%,–
CC(=O)OC1CCCCC1C(C)(C)C (centres undefined),0.391%,–
COc1cc2c(cc1OC)C(=O)C(CC1CCN(Cc3ccccc3)CC1)C2 (centres undefined),2.44%,–
CC(=O)O[C@H]1C[C@@H]2CC[C@@]1(C)C2(C)C,0.34%,–
O=C(O)CSCC(=O)NC1CCSC1=O (centres undefined),2.26%,–
O=C(NCN1CCOCC1)c1cnccn1,-0.54%,–
COc1ccc(CCO)cc1,0.332%,–
CCO,"0.0391% [at 95 µM, stronger effect = higher value]",–
COC(C)(OC)OC,-0.539%,–

Compound,activity change,Potency
COC(=O)c1cc(Cl)cc(Cl)c1,1.39%,–
Nc1nc(-c2ccccc2)c(Br)c(=O)[nH]1,1.18%,–
CC(=O)c1cc(C)oc1C,"0.113% [at 95 µM, stronger effect = higher value]",–
CCC(=O)c1c(O)cc(O)cc1O,-1.94%,–
Cc1c(C(=O)c2c[nH]n(C)c2=O)ccc(S(C)(=O)=O)c1C1=NOCC1,"-2.89% [at 32.5 µM, stronger effect = higher value]",–
CC(S)C(C)S (centres undefined),"-2.57% [at 95 µM, stronger effect = higher value]",–
CC(=O)CC(=O)OC(C)(C)C,-1.64%,–
CC(=O)O[C@@H]1CC2CCC1(C)C2(C)C (some centres undefined),–,inactive
CCCCC1CCC(O)CC1 (centres undefined),0.391%,–
Cc1ccc(C(=O)O)cc1[N+](=O)[O-],0.186%,–
C=CCOC(=O)CCCCCC,0.442%,–
C#CCN[C@@H]1CCc2ccccc21,0.238%,–
OCC1CCC(CO)CC1 (centres undefined),"-0.991% [at 95 µM, stronger effect = higher value]",–
CC(C)COC(=O)c1ccccc1,-1.26%,–
C/C=C(\C)C(C)=O,0.0416%,–
CCO[Si](CC)(OCC)OCC,-0.135%,–
CC(=O)CC(=O)Nc1ccc(C)cc1C,-0.0253%,–
